Reference: ChEMBL document CHEMBL4513216, “Probing the Open Global Health Chemical Diversity Library for Multistage-Active Starting Points for Next-Generation Antimalarials” (ACS Infect Dis, 2020)
Screen size: about 68,000 compounds; about 2,700 (4%) showed an effect of 50% or more. Many of the other results were omitted from the sample, so strong results are more common in it than they were.

Tested on: Plasmodium berghei
Assay: Screen against P. berghei liver stage (PbLuc), transformed with Luciferase, at 2uM
Format: functional, HepG2
Conditions: tested at 2 uM

| Compound | INHIBITION [%] |
| --- | --- |
| O=C(Cc1ccccc1)N1CCOC(c2nc(-c3ncccn3)no2)C1 (configuration not stated) | 0.18 |
| O=C(c1cc(C2CCCN(Cc3ccccn3)C2)no1)N1CCCC1 (configuration not stated) | 39.48 |
| Cc1cccc(CN2CC[C@@H]3[C@@H]2CCN3C(=O)c2ccno2)n1 | 51.94 |
| NC(=O)c1sc2ccccc2c1C1CCN(S(=O)(=O)N2CCOCC2)C1 (configuration not stated) | -18.15 |
| CS(=O)(=O)Cc1ccc(CNC(=O)c2cccnc2O)cc1 | -4.5 |
| CCc1nccn1CCCNC(=O)CN1CCN(c2ncccn2)CC1 | 52.57 |
| O=C(c1ccc2c(c1)OCCCO2)N1CCCC(n2ccnc2)C1 (configuration not stated) | 11.95 |
| CCC(CC)C(=O)N1CCOC2(CNC2)C1 | 58.95 |
| CS(=O)(=O)CCC(=O)N1CCC2(CCCN(C3CCOCC3)C2=O)C1 (configuration not stated) | -11.19 |
| CN(C)C(C(=O)NCCn1cccc1)c1cccc(F)c1 (configuration not stated) | 3.58 |
| Cc1cnn(CC2CCCCN2CC(=O)NCc2ccccn2)c1 (configuration not stated) | 16.6 |
| CCc1nc(CCNS(=O)(=O)c2cccc(C(=O)N(C)CC)c2)cs1 | 34.18 |
| CC(C)c1ccc(C(N)c2cccs2)cc1 (configuration not stated) | -61.99 |
| Cc1ccc(C(=O)N2CCC(Oc3ccc(F)cc3F)CC2)c(=O)[nH]1 | 60.31 |
| O=C(c1ccnnc1)N1C[C@@H](OCC2CCOCC2)[C@H]2OCCC[C@H]21 | 3.35 |
| CS(=O)(=O)NCc1ccc(NC(=O)CC2=CCCCC2)cc1 | 35.9 |
| O=C(Cc1ccc2c(c1)CCC2)N1CCCC(n2cccn2)C1 (configuration not stated) | -0.71 |
| CC(C)Cc1cc(NC(=O)c2ccccc2)n(C)n1 | 49.9 |
| CC(c1cccc(-c2ncc(C#N)c(N)n2)c1)N(C)C (configuration not stated) | -38.96 |
| O=C(c1ccoc1)N1C[C@H]2CC[C@@]3(N=C(c4ccccc4)NC3=O)[C@H]2C1 | -1.45 |
| Cc1cnn(CC2CCCN2C(=O)c2cccc(CC#N)c2)c1 (configuration not stated) | -17.11 |
| CC(C)(C)c1nccc(C2(c3ccccc3Cl)CCNCC2)n1 | 2.06 |
| Cn1nc2c(cc1=O)CN(Cc1coc(-c3ccc(F)cc3)n1)CC2 | -21.39 |

| Compound | INHIBITION [%] |
| --- | --- |
| O=C(NCc1cccnc1N1CCCCC1)c1ccc2[nH]nnc2c1 | 54.47 |
| Cc1ccc(NC(=O)Nc2c(O)c3ccccc3oc2=O)cc1C | 8.92 |
| Cc1c(C2CC(=O)Nc3c2cnn3C(C)C)cnn1C (configuration not stated) | -0.58 |
| Cc1c(C(=O)N2CCN(C)[C@@H]3CS(=O)(=O)C[C@@H]32)[nH]c2ccc(F)cc12 | 28.95 |
| Cc1ccc(C(CCNCCN(C)C)C2CCOC(C)(C)C2)cc1 (configuration not stated) | 26.52 |
| CCN(Cc1c(F)cccc1F)Cn1nc(C)c2c(C)onc2c1=O | 62.13 |
| Cc1cccc(COc2ccc(C(C)NS(N)(=O)=O)cc2)c1 (configuration not stated) | 9.42 |
| O=C(CCc1ccco1)Nc1cc(C(F)(F)F)c[nH]c1=O | 19.35 |
| CC(=O)N1C[C@H]2CC[C@@H](C1)N(S(=O)(=O)c1ccc(C#N)cc1Cl)C2 | -0.38 |
| CCCc1cc(NCCC2CCCOC2)n2nccc2n1 (configuration not stated) | 50.41 |
| CCN(Cc1ccc2c(c1)OCCO2)C(=O)NCc1cc[nH]n1 | 21.31 |
| COc1ccc(C(=O)N2C[C@@H](C(=O)O)[C@H](c3ccccc3C)C2)c(O)c1 | -43.72 |
| CN(C)CC(=O)N1CC2(CCN(S(=O)(=O)c3ccccc3)C2)C1 | 39.51 |
| CN(Cc1ccco1)Cc1cnc2n1CCN(c1ncccn1)CC2 | -6.14 |
| CCN(CCn1cccn1)Cc1nc(-c2cccc(C)c2)oc1C | 65.76 |
| CCN1CCCC(O)(CNCc2ccc3c(c2)OCO3)C1 (configuration not stated) | 35.84 |
| COc1ccc2c(c1)C1(CCN(Cc3ccncc3)CC1)N(C)CC2 | 32.14 |
| CC(NC(=O)NCc1cccnc1N(C)C)c1cccs1 (configuration not stated) | 51.31 |
| COc1cccc(OC2CN(C(=O)C3CCCN(C(=O)N(C)C)C3)C2)c1 (configuration not stated) | 52.6 |
| CCO[C@H]1CO[C@@]2(CCCN(C(=O)c3ccc(OC)c(F)c3)C2)C1 | 52.36 |
| CCN(Cc1ccccc1)c1ncnc2c(C)nn(CC)c12 | -4.77 |
| COc1cccc2ccc(CN3CCN(c4cccnc4)CC3)nc12 | -18.81 |
| Nc1nc(NCCO)cc(N2CCc3c([nH]c4ccccc34)C2)n1 | -14.75 |

| Compound | INHIBITION [%] |
| --- | --- |
| Cc1ccc(CN2CCOC3(CCN(C(=O)C4CC=CC4)CC3)C2)cc1 | -41.1 |
| Cn1cccc1C(=O)OCCNC(=O)c1ccccc1 | -9.17 |
| CCOCC(=O)NCCC(O)c1ccoc1 (configuration not stated) | 1.3 |
| Cc1cc(NC(=O)C(C#N)Cc2cnn(C)c2C)no1 (configuration not stated) | -11.32 |
| COCCN1CCN(c2cccc(C)n2)Cc2ccc(C)nc21 | -21.77 |
| CS(=O)(=O)N1CC[C@]2(O)CCN(CCCC(=O)c3ccccc3)C[C@@H]2C1 | -30.08 |
| CN(Cc1nc(COc2ccccc2)no1)CC1Cc2ccccc2O1 (configuration not stated) | 8.03 |
| Cc1noc(C)c1CNC(=O)N(C1CC1)C(C)c1ccco1 (configuration not stated) | 50.91 |
| Cc1cc(C(=O)N2CCc3nc(C4CCCCN4)ncc3C2)cs1 (configuration not stated) | 12.8 |
| CCN(CCc1nccs1)C(=O)c1ccco1 | 44.23 |
| Cc1cnc(N2CCC3(CCN(CC4CC4)C3=O)CC2)nc1 | 51.19 |
| COc1ccc(C)cc1CN(CC(N)=O)C(C)C | 11.51 |
| O=C(c1ccnc(-n2cnnc2)c1)N1CCCC2(CCNC2)C1 (configuration not stated) | 7.67 |
| OCCOc1ccc(NCc2cccc3cccnc23)cn1 | 67.44 |
| COc1cccc(N2CC3(CCN(c4ccncn4)C3)CC2=O)c1 (configuration not stated) | 13.38 |
| CCOc1ccc(S(=O)(=O)N(CCOC)Cc2ccoc2)cc1F | 21.37 |
| Cc1noc([C@H]2C[C@H]3OCC[C@H]3N(C3CCC3)C2)n1 | 44.94 |
| CCSCc1ccnc(NC(=O)C2CCCO2)c1 (configuration not stated) | 31.62 |
| O=C(O)CN1CCC(F)(F)C2(CCN(c3ccccc3)C2)C1 (configuration not stated) | -21.78 |
| COc1ccc(CN(Cc2cc(C)no2)C2CC2)cc1 | -16.88 |
| Cc1ccc([C@]2(O)CC[C@H]3CN(Cc4cc(C)c(O)c(C)c4)C[C@H]32)nc1 | 13.65 |
